In PubChem BioAssay (EPA / NIEHS):
Active and inactive are the calls of the source. How the source made its calls: active means hit-call score of the fitted dose curve at least 0.9, where 1 is the maximum; inactive means score below 0.9.

Tests used:
[1] = CCTE_Harrill_HTTr_Viability_PRF_DMEM_24hr: (Pilot) CCTE's 24-hour Cell Viability Assessment for the High-Throughput Transcriptomics (HTTr) Platform, in MCF-7 cells cultured in phenol red-free DMEM + 10% charcoal-stripped fetal bovine serum, Harrill Lab (AID 2283980)
Summary of the method: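 Propidium iodide exclusion imaged at 24 h after dosing scores viability; cells were MCF-7 grown in phenol red-free DMEM plus 10% charcoal-stripped serum, tested in eight concentrations, fitted in both directions against DMSO.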

[2] = CCTE_Harrill_HTTr_Apoptosis_DMEM_6hr: (Pilot) CCTE's 6-hour Apoptosis Assessment for the High-Throughput Transcriptomics (HTTr) Platform, in MCF-7 cells cultured in DMEM + 10% fetal bovine serum, Harrill Lab (AID 2283981)
Summary of the method: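 MCF-7 cells grown in DMEM + 10% FBS were exposed for 6 hours to an eight-point dilution series. CellEvent Caspase 3/7 Green signal was imaged; activity fitted bidirectionally against DMSO.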

[3] = CCTE_Harrill_HTTr_Apoptosis_DMEM_12hr: (Pilot) CCTE's 12-hour Apoptosis Assessment for the High-Throughput Transcriptomics (HTTr) Platform, in MCF-7 cells cultured in DMEM + 10% fetal bovine serum, Harrill Lab (AID 2283982)
Summary of the method: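 Caspase-3/7 activity was measured by high-content imaging (CellEvent Caspase 3/7 Green) after a 12-hour exposure of MCF-7 cells grown in DMEM with 10% FBS. Eight-point concentration series, fitted bidirectionally against vehicle.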

[4] = CCTE_Harrill_HTTr_Apoptosis_DMEM_24hr: (Pilot) CCTE's 24-hour Apoptosis Assessment for the High-Throughput Transcriptomics (HTTr) Platform, in MCF-7 cells cultured in DMEM + 10% fetal bovine serum, Harrill Lab (AID 2283983)
Summary of the method: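 Caspase-3/7 activity read by high-content imaging (CellEvent Green reagent) 24 h after dosing. MCF-7 cells grown in DMEM with 10% FBS received an eight-point concentration series; fits were bidirectional versus DMSO.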

[5] = CCTE_Harrill_HTTr_Apoptosis_PRF_DMEM_6hr: (Pilot) CCTE's 6-hour Apoptosis Assessment for the High-Throughput Transcriptomics (HTTr) Platform, in MCF-7 cells cultured phenol red-free DMEM + 10% charcoal-stripped fetal bovine serum, Harrill Lab (AID 2283984)
Summary of the method: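 Caspase-3/7 activity (CellEvent Green) read by high-content imaging 6 h after dosing, eight concentrations. Cells: MCF-7, phenol red-free DMEM with 10% charcoal-stripped serum. Curves fit both directions against DMSO.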

[6] = CCTE_Harrill_HTTr_Apoptosis_PRF_DMEM_12hr: (Pilot) CCTE's 12-hour Apoptosis Assessment for the High-Throughput Transcriptomics (HTTr) Platform, in MCF-7 cells cultured in phenol red-free DMEM + 10% charcoal-stripped fetal bovine serum, Harrill Lab (AID 2283985)
Summary of the method: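 Caspase-3/7 activity by CellEvent Green high content imaging after 12 h compound exposure (eight concentrations) in MCF-7 grown in phenol red-free DMEM plus 10% charcoal-stripped serum; DMSO as baseline.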

[7] = CCTE_Harrill_HTTr_Apoptosis_PRF_DMEM_24hr: (Pilot) CCTE's 24-hour Apoptosis Assessment for the High-Throughput Transcriptomics (HTTr) Platform, in MCF-7 cells cultured in phenol red-free DMEM + 10% charcoal-stripped fetal bovine serum, Harrill Lab (AID 2283986)
Source text: This is a cell-based assay that evaluates apoptosis using high content imaging to evaluate activation of caspase-3/7 using the CellEvent Caspase 3/7 Green detection reagent in 384-well format.One of seven assay components measured from the CCTE_Harrill_HTTr_Apoptosis assay. This was part of a pilot experiment. This is a cell-based assay that evaluates apoptosis in MCF-7 cells cultured in phenol red-free DMEM + 10% charcoal-stripped fetal bovine serum. High content imaging is used to evaluate activation of caspase-3/7 using the CellEvent Caspase 3/7 Green detection reagent. Measurements are taken at 24 hours after chemical dosing in 384-well format.The assay component endpoint CCTE_Harrill_HTTr_Apoptosis_PRF_DMEM_24hr was analyzed with bidirectional fitting relation to DMSO as the negative control and baseline of activity. Using a type of viability reporter, gain-of-signal activity can be used to evaluate activation of caspase-3/7 using the CellEvent Caspase 3/7 Green detection reagent to understand changes in apoptosis. To generalize the intended target to other relatable targets, this assay endpoint is annotated to cell cycle, where the subfamily is apoptosis.
Chemicals were tested in MCF7 cells in an eight point dilution series with a twenty-four hour exposure duration.

Measured: outcome

CC(C)(c1ccccc1)c1ccc(O)cc1
inactive: all assays above

CCC(C)(c1ccc(O)cc1)c1ccc(O)cc1
inactive: all assays above
